# In PubChem BioAssay (NCI):
# This is part of a sample that, as a whole, favours compounds with a hit. Of some 83,000 tested, about 20% had one in any assay.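 Note: values are percent growth. 100 is the growth of untreated cells, values between 100 and 0 indicate rising inhibition; between -100 and 0 indicates cell death.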 Unmarked numbers belong to inactive results. Calls of active or inactive are those of the source.
# Test system: HS 578T breast
# Experiment: NCI-60 one-dose screen, 48 h (100 = growth as untreated, 0 = no growth, -100 = all killed)
# Conditions: 10 µM unless noted
# Protocol: Growth inhibition of the HS 578T human tumor cell line is measured as a screen for anti-cancer activity. Cells are grown in 96 well plates and exposed to the test compound for 48 hours. Compounds are tested at a single concentration, which is 10^-5 M for most compounds. The reported endpoint is percent growth (GI% or GIPRCNT), where numbers from 0 - 100% represent growth inhibition, and numbers from -100% - 0 represent cell death. For example, a value of 40 represents 60% growth inhibition. A value of 0 means no net growth occurred over the course of the experiment. A value of -40 indicates 40% of cells at the beginning of the experiment died by the end of the experiment. A value of -100 means all cells are dead at the end of the experiment.
# NCI-60 Human Tumor Cell Lines Screen was performed using the standard one-dose NCI protocol, which is described in more detail at https://dtp.cancer.gov/discovery_development/nci-60/default.htm.
# Compounds with GIPRCNT values below 10 were considered active. Activity score was based on GIPRCNT using the following formula: […]
# Score is 0 for GIPRCNT values of 100 or above, 50 for GIPRCNT values of 0, and 100 for GIPRCNT values of -100.
row,SMILES,growth
1,COc1ccc(-c2cc(=O)[nH]c3c(OC)c4ccccc4c(OC)c23)cc1,-6.69% (active)
2,CCOC(=O)Cc1cnn(C)c1NC(=O)c1ccc(Cl)cc1NC(C)=O,97%
3,CSc1ncnc2c1ncn2C1CCCO1 (stereo not given),103%
4,COc1cccc(-c2nc3sccn3c2-c2ccnc(NCCCNS(=O)(=O)c3ccccc3)c2)c1,66.8%
5,C[C@@]1(N2C(=O)OC[C@@H]2c2ccccc2)C(=O)N([C@H](CC(=O)N2CCC(N3CCCCC3)CC2)C(=O)NCc2cccc(C(F)(F)F)c2)[C@@H]1/C=C/c1ccccc1,66.1%
6,c1ccc2sc(SCCCn3ccnc3)nc2c1,102%
7,COc1cc(C2CC(=O)Nc3c2cnn3Cc2ccco2)cc2c1OCCO2 (stereo not given),83.6%
8,O=C(Nc1ccc(F)cc1)Nc1ccc(CCO)cc1,106%
9,Nc1c(C(=O)Nc2ccccc2Cl)sc2nc3c(cc12)CCCCCC3,17.3%
10,COc1cc(/C=N/N(C)C)ccc1O,87.3%
11,COc1cc(C2C(C(=O)c3cccs3)=C(O)C(=O)N2CCN2CCOCC2)cc(OC)c1OC (stereo not given),112%
12,Nc1nc2c(c3ncccc13)C(c1cccc(Br)c1)Cc1ncccc1-2 (stereo not given),37.2%
13,C=C(CN1CCN(c2cccc(C(F)(F)F)n2)CC1)c1ccc(C(=O)Nc2ccccc2N)cc1,41.1%
14,CCCCCCCCCC(=O)Oc1ccc(/C(=C(/C)Cc2cccc(OC)c2)c2ccc(OCCN(C)C)cc2)cc1,108%
15,COc1ccc(C(=O)/C=C/c2cc3ccccc3[nH]c2=O)cc1,53.6%
16,O=C1NC(=O)C(CC(=O)n2c(-c3ccccc3)nc3ccccc32)C(=O)N1,102%
17,O=C1CCc2c(sc3[nH]c(=S)n(Cc4ccccc4)c(=O)c23)C1,-3.81% (active)
18,O=C(/C=C/c1cccc(Br)c1)c1ccccc1,101%
19,CCN(CC)CCC(=O)Nc1ccc(Cn2nnc3c2C(=O)c2nnn(Cc4ccc(NC(=O)CCN(CC)CC)cc4)c2C3=O)cc1,14.2%
20,CS(=O)(=O)c1ccc(-c2cnc3ccc(-c4cccc(S(C)(=O)=O)c4)nn23)cc1,10%

row,SMILES,growth
1,Cc1ccc(S(=O)(=O)N(CCc2ccc(Cl)cc2)S(=O)(=O)c2ccc(C)cc2)cc1,103%
2,Cc1nc2sc(C(=O)Nc3cccc4c3OCCO4)c(N)c2cc1C(C)O (stereo not given),33.5%
3,COc1ccc(-c2nc(Nc3cc(C)[nH]n3)c3ccccc3n2)cc1,2.72% (active)
4,COc1cc(-c2c3sc(=O)[nH]c3nc3c2c(=O)[nH]n3C(C)C)cc2c1OCO2,105%
5,CCN(CC)CCCC(C)Nc1ccnc2c(OC)cccc12 (stereo not given),127%
6,CCOC(=S)SCc1ccc(Cl)cc1,107%
7,COc1ccc(-c2c(C)noc2-c2ccc(O)cc2O)cc1,106%
8,COC1=CC(=O)C(OC)=C(OC)C1=O,95.5%
9,C/C(Cc1ccc(Cl)cc1)=C(\c1ccc(OCCN2CCCCCC2)cc1)c1ccc(OC(=O)Cc2ccccc2)cc1,62.3%
10,COc1ccc(C(=O)/C=C/c2c[n+](=O)c3ccc(F)cc3n2[O-])cc1,102%
11,CN1CCN(c2ccc3nc(-c4ccc5nc(-c6ccc(OCCC(C)(C)C)cc6)[nH]c5c4)[nH]c3c2)CC1,52.1%
12,CCNS(=O)(=O)c1ncnc2nc[nH]c12,144%
13,CCN(CC)C12CCCCC1(C)C(C#N)(C#N)C(C#N)=C(N)O2 (stereo not given),120%
14,CCOC(=O)/C=C/C(=O)[C@H](CC(C)C)NC(=O)[C@H](Cc1ccccc1)NC(=O)OCc1ccccc1,93.4%
15,CCOC(=O)c1cnc2ccc(OC)cc2c1Nc1cccc(S(=O)(=O)NC)c1,52.3%
16,CC/C=C\C[C@H](O)C/C=C1/C(=O)C=C[C@@H]1C/C=C\CCCC(=O)OC(C)C,53.9%
17,Cc1ccc(/C=C2\Oc3cc(OCC(=O)c4ccc(Cl)cc4)ccc3C2=O)cc1,95.4%
18,CCCCCCCCCCCCCCCCCCSC1=CC(=O)C(OC)=C(OC)C1=O,90.9%
19,Cc1cc(Nc2nc(N3CCOCC3)nc3ccccc23)n[nH]1,16.3%
20,Oc1ccc2c(=S)cc(-c3ccc(Br)cc3)oc2c1O,84%
